Hits are enriched below; roughly 9.3% of the tested compounds scored in any of these assays.
FMDV antiviral = foot and mouth disease virus antiviral activity. FMDV antiviral cell-based qHTS. Potency, µM (highest dose often 57.9 µM), hits mostly inhibitors. hit rate 1.2% among 410,000. AID 1159524; calls by dose curve; tested in HEK293T cells; further: read-out not given here; nearly all actives have a fitted effect of over 45% in size
VACV mCherry inh = vaccinia inhibition (mCherry reporter); Vaccinia virus mCherry reporter infection, fluorescence; Potency, µM (top dose mostly 36.5 µM), most hits filed as inhibitors; hit rate 0.63% among 310,000; AID 720579; calls by dose curve; tested in A549 cells; further: nearly all actives have a fitted effect of over 35% in size
VACV Venus inh = inhibitors of vaccinia virus (Venus reporter) | Vaccinia virus Venus reporter expression, fluorescence | Potency, µM (titrated, usually from 36.5 µM), hits mostly inhibitors | hit rate 0.46% among 330,000 | AID 720580; calls by dose curve; tested in A549 cells; further: nearly all actives have a fitted effect of over 30% in size
HCV inhibitor = inhibitors of hepatitis C virus infection; Huh7.5.1 HCVcc-Cre infection, luciferase reporter, 44 h; Potency, µM (series often up to 41.8 µM), actives largely listed as inhibitors; hit rate 3.4% among 340,000; AID 651820
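Cells seeded at 1,000/well and cultured 4 h, then compounds added followed by HCVcc-Cre virus (~0.5 moi). After 44 h further culture, luciferase substrate was added, plates held 15 min at room temperature, and luminescence read for 15 sec.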
HCMV antiviral = human cytomegalovirus inhibition | HFF cells, HCMV-luciferase reporter, 72 h; active compounds read low | hit rate 4.5% among 410,000 | AID 1259415 | activity change, negative = inhibition, % at 57.5 µM; in the data active means activity change below about -60%; inconclusive means no clear call, values can overlap the other calls; inactive means above about -39%
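Steps: HFFs plated, 16 h 37C; compounds added; HCMV-luciferase added to MOI 1 PFU/cell; 72 h 37C; OneGlo reagent, 5 min room temperature; luminescence read, normalized to controls.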
Sm TGR block = blocks Schistosoma mansoni thioredoxin glutathione reductase; Q962Y6; purified TGR, DTNB reduction, TNB absorbance 405 nm; Potency, µM (highest dose often 114 µM), most hits filed as inhibitors; hit rate 3% among 360,000; AID 485364; further: nearly all actives have a fitted effect of over 60% in size
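TGR 20 nM + NADPH 100 uM (dispensed conc.), cpd preinc 15 min RT; start with NADPH (500 uM addition) then DTNB (15 mM addition). Kinetic TNB absorbance, 405 nm filter. Four-parameter Hill fit across titration.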
Each line names hits and unclear results; the compound was inactive in the other large screens; ! = not confirmed by another sample. Unless noted, the call rests on the fitted dose curve; in most records, active means well fitted curve in the direction sought with a large enough effect; inconclusive means small, poorly fitted or top-dose-only effect, or another doubt; inactive means no such curve, though single readings can be large; an effect the other way counts as inactive or inconclusive.

COc1ccc(N=C2NC(=O)/C(=C/c3ccco3)S2)cc1	HCMV antiviral -68, Sm TGR block 32µM (no result: VACV mCherry inh, VACV Venus inh)
c1ccc2nc3c(nc2c1)c1ccccc1n3CCN1CCOCC1	HCV inhibitor inconclusive (no result: VACV mCherry inh, VACV Venus inh)
O=C1NC[C@H](Cc2ccccc2)N(CC2CCN(CCC3CCCC3)CC2)C1=O	HCV inhibitor inconclusive (no result: Sm TGR block)
CCOc1ccccc1C(=O)Nc1ccccc1O	HCV inhibitor 11.2µM (no result: VACV mCherry inh, VACV Venus inh)
Cc1c(C(=O)c2ccc(Cl)cc2Cl)cnc2cc3c(cc12)OCO3	FMDV antiviral inconclusive, HCV inhibitor 10µM (no result: VACV mCherry inh, VACV Venus inh)
CCc1cc(C(=O)OC)c(NC(=O)c2ccoc2C)s1	HCV inhibitor 10µM (no result: VACV mCherry inh, VACV Venus inh)
CCOC(=O)Cc1csc(NC(=O)CS(=O)(=O)Cc2ccccc2)n1	none
O=C(Nc1ccc2nc(SCC(=O)N3CCOCC3)sc2c1)c1cccc(Br)c1	FMDV antiviral 25µM (no result: HCV inhibitor)
O=C(NC(=S)Nc1ccccc1Br)c1ccc2c(c1)OCO2	HCV inhibitor inconclusive, Sm TGR block 14µM
CC1(C)CC(=O)C(C=NCCN2CCN(C(=O)CC3CCCC3)CC2)=C(O)C1	none
COc1ccc(NC(=O)CSc2nc3c(c(=O)n2-c2ccccc2)SCC3)c(OC)c1	Sm TGR block 25µM
CC(C)N(c1cc(=O)nc2ccccn12)C(C)C	none (no result: FMDV antiviral, VACV mCherry inh, VACV Venus inh, HCV inhibitor, Sm TGR block)
CCOc1ccc(NC(=O)CN(C)C(=O)c2ccncc2)cc1OCC	Sm TGR block 25µM
CCCOc1ccc(CCN2CCC(=O)NC2=O)cc1C	none (no result: VACV mCherry inh)
Cc1ccc(-c2nc(CS(=O)CC(=O)NCc3ccc(F)cc3)c(C)o2)cc1 (stereo not given)	none (no result: VACV mCherry inh, VACV Venus inh)
CCc1ccccc1OCC(=O)Nc1cc(S(=O)(=O)N2CCOCC2)ccc1N1CCCCC1	VACV mCherry inh inconclusive, HCV inhibitor 11.2µM
Cc1ccc(O)c(NC(=O)CSc2n[nH]c(C)c2[N+](=O)[O-])c1	VACV mCherry inh 2.51µM, VACV Venus inh inconclusive, HCV inhibitor inconclusive, HCMV antiviral inconclusive
COc1ccccc1C1CCN(Cc2ccccc2)CC1	none
CN(C)S(=O)(=O)n1cc(/C=C(\NC(=O)c2ccccc2Cl)C(=O)NCCCn2ccnc2)c2ccccc21	HCMV antiviral -105!
COc1ccc(NC(=O)c2ccco2)cc1NC(=O)c1ccco1	none
COCCn1c(=NC(=O)CCS(=O)(=O)c2ccccc2)sc2c(OC)ccc(OC)c21	Sm TGR block inconclusive
COc1ccc2c(c1O)-c1c(OC)c(OC)cc3c1[C@@H](C2)N(C)CC3	none (no result: HCV inhibitor, HCMV antiviral, Sm TGR block)
COc1ccc(Cl)cc1C(=O)Nc1ccc([N+](=O)[O-])cc1Cl	none (no result: FMDV antiviral, HCV inhibitor, HCMV antiviral, Sm TGR block)
COc1ccccc1C1CCN(Cc2ccc3ccccc3c2)CC1	FMDV antiviral inconclusive, HCMV antiviral -67.4
Cc1cc(C)cc(N(C(=O)c2snc(C(N)=O)c2N)C(C(=O)NCC2CCCO2)c2cccs2)c1 (stereo not given)	HCV inhibitor 11µM, HCMV antiviral -93
O=c1/c(=C/c2ccc([N+](=O)[O-])cc2)sc2n1CCCN=2	HCMV antiviral -91 (no result: VACV mCherry inh)
CCCS(=O)(=O)N1CCC(C(=O)NCCc2ccccc2)CC1	none (no result: VACV mCherry inh)
Cc1cc(NC(=O)CSc2c3c(nc4ccccc24)CCC3)no1	FMDV antiviral inconclusive
Cc1ccc(S(=O)(=O)Nc2ccc(O)c3ccccc23)c(C)c1	HCV inhibitor inconclusive, HCMV antiviral inconclusive, Sm TGR block 8.9µM
CC(C)NC(=O)C1CCN(C(=O)c2cc3sccc3n2Cc2ccc(F)cc2)CC1	VACV mCherry inh inconclusive, VACV Venus inh inconclusive, HCV inhibitor inconclusive (no result: FMDV antiviral, HCMV antiviral)
Cc1ccc(/C=N/Nc2ncc(Cl)cc2Cl)s1	HCV inhibitor inconclusive, HCMV antiviral -63.7
COc1ccc(NC(=O)CSc2c3c(nc4ccccc24)CCCC3)c(OC)c1	FMDV antiviral 35µM
CC(C)C(=O)NC(Nc1cccc2cccnc12)C(Cl)(Cl)Cl (stereo not given)	FMDV antiviral inconclusive, HCV inhibitor inconclusive
CC(NC(=O)/C(=C/c1ccc(OC(F)F)cc1)c1ccccc1)c1ccccc1 (stereo not given)	FMDV antiviral inconclusive, VACV mCherry inh inconclusive, VACV Venus inh inconclusive, HCV inhibitor inconclusive, HCMV antiviral -79
O=C(/C=C/c1cccs1)NC(=S)NNC(=O)c1ccccc1O	VACV mCherry inh inconclusive, HCV inhibitor 22.4µM, HCMV antiviral -94.0
COc1cc(NC(=O)c2cccs2)c(OC)cc1NC(=O)Cc1ccccc1	HCV inhibitor 35µM
COc1cc(/C(C)=N/N2CCN(c3ccccc3OC)CC2)ccc1O	none (no result: VACV mCherry inh, VACV Venus inh)
C/C(=N\NC(=O)CNc1cccc(C)c1)c1ccc(Br)s1	HCV inhibitor inconclusive, HCMV antiviral -62
Cc1cccc(-n2c(C)cc(C(=O)C(=O)Nc3ccccc3F)c2C)c1C	HCMV antiviral -67 (no result: HCV inhibitor)
COc1ccccc1N1CCN(C(=O)CSc2nc3ccccc3o2)CC1	none (no result: VACV mCherry inh, VACV Venus inh)
Cc1ccccc1Nc1nnc(SCC(=O)NC(=O)Nc2ccc3c(c2)OCCO3)s1	none (no result: FMDV antiviral, VACV mCherry inh, VACV Venus inh, HCMV antiviral)
CCCOc1ccccc1C(=O)NC(CO)C(=O)O (stereo not given)	none (no result: VACV mCherry inh, VACV Venus inh)
Cc1cc(NC(=O)CSc2nc(-c3cccc(F)c3)nc3c2c(=O)n(C)c(=O)n3C)no1	none (no result: HCV inhibitor)
CN1CCN(C(=O)/C=C/c2ccc([N+](=O)[O-])o2)CC1	VACV Venus inh inconclusive, HCV inhibitor inconclusive, HCMV antiviral -101, Sm TGR block 18µM
CCn1c(C)nnc1SCC(=O)Nc1ccccc1Cl	none (no result: VACV mCherry inh, VACV Venus inh)
O=c1cc(C(F)(F)F)nc(-c2ccccc2OC(F)(F)F)[nH]1	none (no result: VACV mCherry inh, VACV Venus inh)
O=S(=O)(c1ccc(-c2csc(-c3cccnc3)n2)cc1)N1CCCCC1	FMDV antiviral inconclusive, HCV inhibitor inconclusive, HCMV antiviral -62 (no result: VACV mCherry inh, VACV Venus inh)
Cc1cccc(N2C(=O)NC(=O)/C(=C\c3cccn3-c3ccc(Cl)cc3)C2=O)c1	FMDV antiviral 10µM, VACV Venus inh inconclusive, HCV inhibitor inconclusive, HCMV antiviral -102 (no result: VACV mCherry inh)
O=C(Nc1ccccc1)N1CCC(c2nc(-c3ccc(S(=O)(=O)N4CCOCC4)cc3)no2)CC1	FMDV antiviral inconclusive, HCV inhibitor 10µM (no result: VACV mCherry inh, VACV Venus inh)
O=C(Nc1ccc2nc(SCC(=O)N3CCOCC3)sc2c1)c1ccc(Br)cc1	FMDV antiviral inconclusive (no result: HCV inhibitor)
O=S(=O)(Cc1ccccc1)Cc1cnc(Cl)s1	Sm TGR block 40µM
Cc1ccc(C2=NCCn3nc4cc(C(F)(F)F)ccc4c32)cc1	none
Cn1c(O)c(N=NC(=O)c2ccccc2O)c2ccccc21	HCV inhibitor inconclusive
CCOC(=O)c1c(C)[nH]c(C)c1C(=O)CSc1nc2ccccc2c(=O)n1-c1ccc(Cl)cc1	VACV Venus inh inconclusive, HCV inhibitor inconclusive, HCMV antiviral inconclusive
O=C(NCCCN1CCOCC1)c1ccc2c(c1)N(Cc1ccccc1)C(=O)c1ccccc1S2=O (stereo not given)	none (no result: VACV mCherry inh, VACV Venus inh)
